Screening data as filed in PubChem.
Shown are actives, neighbours in structure and some others; about 8.1% of the full set was active somewhere.
MCF10A rereplic: DNA re-replication induction in MCF 10a cells | MCF 10A DNA re-replication, Hoechst nuclear intensity, 48 h | Potency, µM (series often up to 46.1 µM), usual class: activators | 2.9% of 350,000 active | AID 624296; further: nearly all actives have a fitted effect of over 50% in size
SW480 rerep: induces DNA re-replication in SW480 colon adenocarcinoma cells. SW480 DNA re-replication, Hoechst DNA content imaging, 48 h. Potency, µM (series often up to 46.1 µM), most hits filed as activators. 1.8% of 340,000 active; further: nearly all actives have a fitted effect of over 55% in size
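Image-based read-out: total Hoechst fluorescence of nuclei (405 nm excitation, 500-530 nm emission), with hits raising the fraction of high-intensity nuclei. SW480 colon cells incubated 48 hr with compounds at 37 C.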
ELG1 repair inh: inhibitors of ELG1-dependent DNA repair in HEK293T cells; 2.3% of 330,000 active; HEK293T ELG1-luciferase reporter, luminescence, 16 h; DNA damage induced by 5-fluorouridine; Potency, µM (titrated, usually from 46.1 µM), most hits filed as inhibitors; AID 504467; further: nearly all actives have a fitted effect of over 55% in size
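Cells (2,000 per well) received 5-fluorouridine plus test compound or DMSO and were incubated 16 hr at 37 °C, 5% CO2. Luciferase activity was read by luminescence 30 min after ONE-Glo addition; signal suppression marked inhibition of damage-induced ELG1 function.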
KB-V1 MDR tox: kills drug-selected multidrug resistant KB-V1 cells; 3.4% of 400,000 active; AID 1347076; Potency, µM (doses to about 46.1 µM), actives largely listed as cytotoxic; KB-V1 MDR cells viability, CellTiter-Glo, 72 h; further: nearly all actives have a fitted effect of over 60% in size
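Cells of the MDR subline KB-V1 are plated, dosed with compound at multiple concentrations, and incubated 72 h at 37 degrees C; CellTiter-Glo is then added and luminescence read after 10 min.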
KB-3-1 cytotox: KB-3-1 parental cell cytotoxicity | 1.4% of 400,000 active | Potency, µM (doses to about 46.1 µM), usual class: cytotoxic | KB-3-1 viability, CellTiter-Glo ATP luminescence, 72 h; further: nearly all actives have a fitted effect of over 60% in size
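Screening of KB-3-1 cells (DMEM, 10% FBS, phenol-red free) ran from lowest to highest compound concentration; after 72 h at 37 °C viability was read luminescently and curves fitted.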
Hits are given with their value; n = inactive; u = inconclusive; x = no result shown; [ ] = dose if it differs, or a comment. The call rests on the fitted dose curve; in most records, active means well fitted curve in the direction sought with a large enough effect; inconclusive means small, poorly fitted or top-dose-only effect, or another doubt; inactive means no such curve, though single readings can be large; an effect the other way counts as inactive or inconclusive.

SMILES	MCF10A rereplic	SW480 rerep	ELG1 repair inh	KB-V1 MDR tox	KB-3-1 cytotox
CC(=O)c1c(C)nc(-c2ccccc2)nc1NC(=O)C(C)C	n	n[9.22 µM]	n	n	n
Cc1noc(NS(=O)(=O)c2ccc(NC(=O)CSc3nc4c(cc3C#N)CCCCC4)cc2)c1C	21µM	n	n	n	n
COc1ccc(-c2n[nH]c(C)c2-c2ccc(Cl)cc2)c(O)c1	u	n	n	n	u
N#CCn1c2ccccc2c2nc3ccccc3nc21	u	u	n	n	n
CC(=O)ON=C1C=CC(=C(C#N)c2ccccc2)C=C1	x	x	x	7.31µM	3.66µM
CCOC(=O)c1c(CC(C)C)csc1/N=C/C1C(=O)CC(C)(C)CC1=O	n	n	n	n	n
CCc1ccc(N2C(=O)CN(Cc3cc(OC)c(OC)c(OC)c3)C2=S)cc1	n	n	n	7.31µM	n
CN(C)c1ccc(-c2nn3c(-c4ccccc4Cl)nnc3s2)cc1	u	1.03µM	u	1.16µM	0.581µM
COc1ccccc1NC(=S)N(CCc1ccc(OC)c(OC)c1)Cc1ccccn1	n	n	n	u	n
CCOC(=O)C(C)Oc1cccc2c(=O)n(CC(=O)N3CCCc4ccccc43)ccc12 (centres undefined)	n	n	u	n	n
CCCOc1ccc(NC(=O)CC2Nc3ccccc3NC2=O)cc1 (centres undefined)	u	n	n	n	n
O=C(Nc1cccnc1)C1CCN(S(=O)(=O)c2ccc(Cl)cc2)CC1	n	n	n	x	x
COc1cccc(-c2ccc3ncnc(NCc4cccnc4)c3c2)c1	n	n	5.17µM	n	n
COc1nc(-c2ccc(Cl)cc2)nnc1C	n	n	n	u	n
Cc1cc(C)c2nc(SCC(=O)Nc3ccccc3N3CCOCC3)c(C#N)cc2c1	n	n	x	n	n
Cc1ccc(Nc2nc(C(=O)NCc3ccco3)cs2)cc1	n	n	n	u	n
COc1ccc(/C=C/C(=O)NCc2c(C)nn(C)c2C)cc1COc1ccc(Br)cc1	3.7µM	u	n	n	n
O=C(Nc1cccc(S(=O)(=O)N2CCCC2)c1)c1ccc(Cl)nc1	u	18.4µM	9.2µM	u	u
Cc1noc2ncnc(Sc3ccc(Br)cc3)c12	13µM	n	u	n	u
O=C(Nc1ncccc1O)c1ccc(S(=O)(=O)Nc2ccccc2)cc1	n	n	u	9.2µM	10µM
Cc1ccc(Cl)cc1-c1cc(C(=O)NCc2ccccc2)[nH]n1	x	x	x	n	n
N#CCc1c(C#N)c(N)nc(N2CCN(c3ccc(F)cc3)CC2)c1C#N	u	n	u	12µM	u
CCc1ccc2nc(-c3cccc(C)c3)nc(SCC(=O)NCC3CCCO3)c2c1 (centres undefined)	n	n	n	2.59µM	n
Cc1ccc(NC(=S)NC(=O)c2ccc(F)cc2)cc1S(=O)(=O)Nc1ccccc1Cl	u	n	u	u	23µM
CNc1nc(NCc2cccc(OC)c2)c2sccc2n1	x	x	x	n	n
SMILES	MCF10A rereplic	SW480 rerep	ELG1 repair inh	KB-V1 MDR tox	KB-3-1 cytotox
Oc1ccccc1OCc1nc2ccccc2s1	n	n	u	n	n
CC1(C2CC2)NC(=O)N(CC(=O)Nc2ccc(Cl)c([N+](=O)[O-])c2)C1=O (centres undefined)	u	n	n	n	n
O=C(C1=C[C@H](c2csc3ccccc23)C[C@H](OCc2ccc(CO)cc2)O1)N1CCN(Cc2ccccc2)CC1	u	n	u	n	u
CCOc1ccc(OCC)c(S(=O)(=O)NCc2ccccc2)c1	n	n	n	n	n
COc1ccc(OC)c(CN(CCN2CCOCC2)C(=O)Nc2cccc(Cl)c2)c1	n	n	u	3.7µM	n
Cn1cnc([N+](=O)[O-])c1S(=O)(=O)Oc1ccccc1	7.3µM	4.1µM	x	u	u
CCOC(=O)N1CCN(C(=O)c2cnn(-c3cccc(F)c3)c2-n2cccc2)CC1	x	x	x	n	n
O=C1C(C2=NC(C(=O)O)C3C(=O)N(c4ccccc4)C(=O)C23)=C(O)c2ccccc21 (centres undefined)	n	n	u	n	n
Cc1ccc(NC(=S)N/N=C/c2ccc(OCCC(C)C)cc2)c(C)c1	u	n	n	16µM	n
O=C(COc1ccc(C(=O)c2ccc(F)cc2)cc1)NCc1ccc(F)cc1	1.5µM	15µM	u	9.2µM	4.1µM
CNC(=O)/C(C#N)=C/c1ccc(-c2ccc(OC)cc2[N+](=O)[O-])o1	n	n	u	u	n
COc1ccc(NC(=O)N2CCCC(C(=O)NCCc3ccccc3)C2)cc1 (centres undefined)	n	n	u	23.1µM	n
Cn1c(=O)c2c(ncn2CC(=O)Nc2nc(-c3ccccc3Cl)cs2)n(C)c1=O	n	n	n	21µM	u
Cc1ccc(C2=N/C(=C\c3cccs3)C(=O)N2Nc2ccccc2)cc1	n	n	14.6µM	u	u
O=C1C(Cl)=C(N2CCOCC2)C(=O)N1CCc1ccccc1	n	n	u	15µM	n
CCOC(=O)C1CCN(C(=O)COC(=O)COc2ccc(Cl)cc2)CC1	n	n	n	n	n
O=C(Nc1cccc(/C=C/c2nc3ccccc3c(=O)[nH]2)c1)c1ccccc1Cl	u	u	u	n	u
COc1ccc2nc(NC(=O)C3CCN(S(=O)(=O)c4cccnc4)CC3)sc2c1	n	n	u	n	n
C=CCn1c(SCc2csc(-c3ccc(C)cc3)n2)nnc1-c1ccccc1OC	u	x	n	13µM	n
CCNC(=S)NNC(=O)c1csc2ccccc12	n	n	n	u	u
Cc1ccc(-c2nc(NCc3ccco3)c3ccccc3n2)cc1	u	n	n	n	n
CC(C)c1ccc2[nH]c(O)c(N=NC(=O)c3cccc(S(=O)(=O)Nc4ccccc4Cl)c3)c2c1	15µM	n	n	n	n
Cc1ccn(CCC(=O)NC2CC(C)(C)Cc3c2cnn3-c2ccccc2C)n1 (centres undefined)	n	n	n	n	n
O=C(O)c1ccccc1OC(C(=O)Nc1cc(Cl)cc(Cl)c1)c1ccccc1 (centres undefined)	21µM	u	u	u	n
COc1ccc(C2=CC(c3sccc3C)n3nnnc3N2)cc1 (centres undefined)	u	n	u	n	n
NC(=O)c1ccc(NC(=O)CC23CC4CC(CC(Br)(C4)C2)C3)cc1	n	n	n	n	n
